In the library only some 2.7% were active in any assay of this set; here they are far more common.
PP1 inh – PP1-alpha phosphatase inhibitors, primary screen, counter-screen for PP5 inhibitor project, biochemical, fluorescence, OMFP substrate, single point | Serine/threonine-protein phosphatase PP1-alpha catalytic subunit (Homo sapiens), P62136 | AID 2235, 2010 | inhibition, % at 6.7 µM | purified PP1alpha | hit rate 0.9% among 320,000;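 active = inhibition above the mean inhibition of all tested compounds plus 3 SD, computed separately for each screening campaign, cut at about 15% in these data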
TMEM16A act – TMEM16A chloride channel activators or potentiators, primary screen, cell-based, HTS | Anoctamin-1 (Mus musculus), Q8BHY3 | hit rate 0.3% among 340,000 | HEK293 TMEM16A/YFP-H148Q/I152L, iodide quench fluorescence; hits give low values | B-score at 10 µM;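 active = fluorescence-ratio B-score plate-corrected deviation score at least 3 library SD below zero, with starting fluorescence score within 5 deviations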;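 note: channel opened by trigger with iodide after compound preincubation; score built on the fluorescence ratio of max minus min over baseline; more negative score means more quench and so TMEM16A activation or potentiation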
PREPL inhibitor – PREPL enzyme inhibitors, primary screen, biochemical, fluorescence polarization | recombinant PREPL, fluorescence polarization activity-based probe | inhibition, % at 5.96 µM | hit rate 0.68% among 320,000; in the data active = inhibition above about 43%
ANO1 block – TMEM16A chloride channel inhibitors, primary screen, cell-based, HTS; normalized B-score (activity score, 25-100; higher = stronger inhibition) at 10 µM; AID 588511, 2011; HEK293 TMEM16A/YFP iodide influx fluorescence, ionomycin; hit rate 1.2% among 310,000; Anoctamin-1 (Mus musculus), Q8BHY3;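 active = ratio plate-corrected score three or more library SD toward inhibition, starting fluorescence score within five deviations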;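 note: score derived from kinetic fluorescence span divided by baseline fluorescence per well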
FID counter – compounds displacing fluorescent DNA intercalator, primary screen, artefact control for HCV NS3 helicase inhibitor project, biochemical, FID fluorescence; DNA fluorescent intercalator displacement; inhibition, % at 7.9 µM; hit rate 0.17% among 290,000; AID 1845, 2009; in the data active = inhibition above about 37%;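 note: higher means more ethidium bromide displaced from hairpin DNA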
PP5 inh – PP5 phosphatase inhibitors, primary screen, biochemical, fluorescence. hit rate 0.18% among 320,000. purified PP5c, OMFP substrate fluorescence. AID 1987, 2009. inhibition, % at 6.7 µM;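 active = inhibition above the campaign's mean inhibition across all tested compounds plus 3 SD, cut at about 9.5% in these data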
A number is an active result.

Screening O=C(c1ccc(CS(=O)(=O)c2ccc(Br)cc2)o1)N1CCN(c2ccccn2)CC1 returned PP1 inh inactive, TMEM16A act -7.84, PREPL inhibitor inactive, ANO1 block inactive, FID counter inactive and PP5 inh inactive.
For CCOC(=O)C1=C(C)N[C@@]2(O)c3ccccc3C(=O)[C@@]12O the results were PP1 inh inactive, TMEM16A act inactive, PREPL inhibitor inactive, ANO1 block inactive, FID counter inactive and PP5 inh inactive.
`CCN1C(=O)c2cccc3c(S(=O)(=O)Nc4nc(C)cs4)ccc1c23` gave PP1 inh inactive, TMEM16A act -5.1, PREPL inhibitor inactive, ANO1 block inactive, FID counter inactive and PP5 inh inactive.
Screening COCCN(C(=O)COC(=O)C(C)(C)Oc1ccc(Cl)cc1)c1c(N)n(Cc2ccccc2)c(=O)[nH]c1=O returned TMEM16A act inactive.
`N#Cc1ccc(OCC(O)CN2CCN(c3ncc(C(F)(F)F)cc3Cl)CC2)cc1` (stereo unspecified) gave PP1 inh inactive, TMEM16A act inactive, PREPL inhibitor inactive, ANO1 block 25, FID counter inactive and PP5 inh inactive.
For CCCCCCOC1(c2ccccc2)OC(=O)c2ccccc21 (stereo unspecified) the results were PP1 inh inactive, TMEM16A act inactive, PREPL inhibitor inactive, ANO1 block 25, FID counter inactive and PP5 inh inactive.
COc1cc(S(=O)(=O)Nc2ccc(C)cc2)ccc1N=Cc1c(C)[nH]n(-c2ccc(C)cc2)c1=O was read as PP1 inh inactive, TMEM16A act inactive, PREPL inhibitor inactive, ANO1 block inactive, FID counter inactive and PP5 inh inactive.
O=C(c1ccccc1)N1CCN(c2ccc(Cl)cc2)CC1 was read as PP1 inh inactive, TMEM16A act inactive, PREPL inhibitor inactive, ANO1 block inactive, FID counter inactive and PP5 inh inactive.
For Cc1ccc(SSc2cc(C)ccc2N)c(N)c1 the results were PP1 inh inactive, TMEM16A act inactive, PREPL inhibitor inactive, ANO1 block inactive and PP5 inh inactive.
For CC(=O)Nc1ccc(OCC(O)CN2CCN(S(=O)(=O)c3ccc(NC(C)=O)cc3)CC2)cc1 (stereo unspecified) the results were PP1 inh inactive, TMEM16A act inactive, PREPL inhibitor inactive, ANO1 block 100, FID counter inactive and PP5 inh inactive.
`CN(C)c1ccnc(Oc2ccccc2)c1C#N` gave TMEM16A act inactive and FID counter inactive.
For O=C(Nc1ccccc1)Nc1ccc(Cl)c([N+](=O)[O-])c1 the results were PP1 inh inactive, TMEM16A act inactive, PREPL inhibitor inactive, ANO1 block 100, FID counter inactive and PP5 inh inactive.
`Cc1ccc(SCCNC(=O)/C=C/c2ccccc2Cl)cc1` gave PP1 inh inactive, TMEM16A act inactive, PREPL inhibitor inactive, ANO1 block 25, FID counter inactive and PP5 inh inactive.
CCOc1ccc(NC(=O)CSc2nnc(C)n2Cc2ccccc2)cc1 was read as PP1 inh 16.3, TMEM16A act inactive, PREPL inhibitor inactive, ANO1 block inactive, FID counter inactive and PP5 inh inactive.
COc1ccc(C(CNC(=O)c2cccc(NS(=O)(=O)c3ccccc3)c2)N2CCCC2)cc1 (stereo unspecified) was read as TMEM16A act inactive.
Screening Clc1ccc(-n2cnc3c(Cl)ncnc32)cc1Cl returned TMEM16A act inactive.
For COc1cc(OCc2ccccc2)c(C(=O)/C=C/c2ccc3c(c2)OCO3)c(OC)c1OC the results were PP1 inh inactive, TMEM16A act inactive, PREPL inhibitor inactive, ANO1 block inactive and PP5 inh inactive.
